VHR inh abs = DUSP3 (human) phosphatase inhibition. recombinant VHR phosphatase, pNPP absorbance. inhibition, % at 13.3 µM. actives 0.52% (n = 290,000). P51452; in the data active means inhibition above about 50%
BoNT-F LC inh = inhibitors of Botulinum neurotoxin F light chain protease. inhibition, % at 10 µM. Multiplex microsphere protease cleavage assay, flow cytometry. actives 0.22% (n = 360,000); in the data active means inhibition above about 35%, passing the limit was not always enough; inconclusive means no clear call, values can overlap the other calls
BoNT A protease = blocks Botulinum neurotoxin A light chain protease. AID 588499. multiplex microsphere protease substrate cleavage, flow cytometry. actives 0.17% (n = 360,000). inhibition, % at 10 µM
SARS 3CLpro inh = SARS-CoV 3CLpro protease inhibition; inhibition, % at 6 µM; recombinant SARS-CoV 3CLpro, quenched FRET peptide cleavage; actives 0.14% (n = 290,000); in the data active means inhibition above about 12%
Anthrax LF prot = anthrax lethal factor protease inhibition. actives 0.12% (n = 360,000). AID 588501. multiplex microsphere protease cleavage assay, LF. inhibition, % at 10 µM. P15917
Target sequence (P15917 whole entry, looked up): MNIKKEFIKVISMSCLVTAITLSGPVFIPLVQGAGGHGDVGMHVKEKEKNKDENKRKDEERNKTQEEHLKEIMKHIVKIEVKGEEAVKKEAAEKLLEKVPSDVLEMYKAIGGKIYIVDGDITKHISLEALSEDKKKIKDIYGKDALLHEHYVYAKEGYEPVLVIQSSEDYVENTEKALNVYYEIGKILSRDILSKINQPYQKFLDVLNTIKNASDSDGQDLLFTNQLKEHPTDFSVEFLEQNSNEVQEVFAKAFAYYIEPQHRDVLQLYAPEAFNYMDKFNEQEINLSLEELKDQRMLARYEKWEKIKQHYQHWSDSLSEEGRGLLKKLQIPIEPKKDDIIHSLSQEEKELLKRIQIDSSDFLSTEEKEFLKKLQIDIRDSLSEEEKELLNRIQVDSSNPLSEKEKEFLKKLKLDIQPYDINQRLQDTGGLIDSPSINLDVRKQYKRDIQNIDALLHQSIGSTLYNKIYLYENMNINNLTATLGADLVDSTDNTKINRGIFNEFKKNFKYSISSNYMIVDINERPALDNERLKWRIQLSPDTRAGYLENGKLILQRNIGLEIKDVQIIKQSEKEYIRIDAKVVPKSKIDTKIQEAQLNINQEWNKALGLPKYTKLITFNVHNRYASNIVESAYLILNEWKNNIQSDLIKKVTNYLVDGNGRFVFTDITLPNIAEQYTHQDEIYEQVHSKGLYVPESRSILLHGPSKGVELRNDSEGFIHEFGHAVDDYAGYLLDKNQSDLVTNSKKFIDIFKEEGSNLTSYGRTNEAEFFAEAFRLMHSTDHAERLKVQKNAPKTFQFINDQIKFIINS
Autofluor counter = compound fluorescence in toxin protease inhibitor counterscreen; compound autofluorescence counterscreen, microsphere flow cytometry; stronger effect = higher value; fluorescence intensity (no concentration beside the values); actives 3.1% (n = 360,000); AID 624483; in the data active means fluorescence intensity above about 16000; inconclusive means no clear call, values can overlap the other calls
A number is an active result; 0 = inactive; ? = inconclusive; - = not tested or not shown. Compounds with a hit are over-represented: about 3.9% of the library has one in this group of screens. Unless noted, no stated cut-off is given here; in the data, active means inhibition above about 30%; inconclusive means no clear call, values can overlap the other calls; inactive means below that.

SMILES | VHR inh abs | BoNT-F LC inh | BoNT A protease | SARS 3CLpro inh | Anthrax LF prot | Autofluor counter
O=C1CSC(=S)N1Nc1ccccc1 | - | 0 | 0 | - | 0 | 0
Cc1c(NS(=O)(=O)N2CCCCC2)c(=O)n(-c2ccccc2)n1C | 0 | 0 | 0 | 0 | 0 | 16324
O=S(=O)(c1ccc(Nc2ccc(-c3ccc4c(c3)OCCO4)nn2)cc1)N1CCCC1 | 0 | 0 | 0 | 0 | 0 | 0
CCOc1cccc(OCCCCN2CCCCC2)c1 | 0 | 0 | 0 | 0 | 0 | 0
Cc1nc2ncnn2c(C)c1CCC(=O)NCCC1=CCCCC1 | 0 | 0 | 0 | 0 | 0 | 20756
CC1(C)CC(=O)C2=C(C1)N(Cc1ccco1)C(=O)C2(NC(=O)c1cccnc1)C(F)(F)F (stereo not given) | 0 | 0 | ? | 0 | 0 | 20736
O=C(CSc1nnc(-c2ccncc2)n1C1CCCCC1)Nc1cccc(O)c1 | 0 | 0 | 0 | 0 | 0 | 16523
Cn1c(=O)cc(OCC(=O)N2CCCc3ccccc32)c2ccccc21 | 0 | 0 | 0 | 0 | 0 | 21145
Cc1scc(C(=O)N2CCN(S(C)(=O)=O)CC2)c1-c1ccccc1 | 0 | 0 | ? | 0 | 0 | 24362
Cc1cccc(C)c1OCC(=O)N(Cc1ccc(Cl)cc1)C1CCS(=O)(=O)C1 (stereo not given) | 0 | 0 | 0 | 0 | 0 | 0
CC1(C)CC(=O)CC(C)(C)N1OC(=O)c1ccncc1 | 0 | 0 | ? | 0 | 0 | 23714
O=C(/C=C/c1ccc(Cl)cc1)NCc1cccs1 | 0 | 0 | 0 | 0 | 0 | 0
CCOc1cc(-c2noc(CCC(=O)NC3CCCCC3)n2)ccc1OC | 0 | 0 | 0 | 0 | 0 | 0
CCC(C)(C(=O)NC1CCCC1)N(Cc1ccco1)C(=O)c1ccc2c(c1)OCO2 (stereo not given) | 0 | 0 | 0 | 0 | 0 | 17659
O=C(NCc1ccccc1)C1CC2CCCC(C1)C2=O (stereo not given) | 0 | 0 | ? | 0 | 0 | 17138
O=C(CCc1ccccc1)Nc1ccc(NS(=O)(=O)c2ccccc2)cc1 | 0 | 0 | 0 | 0 | 0 | 0
O=C(O)CCn1nnc(-c2cccs2)n1 | 0 | - | - | 0 | - | -
COc1ccccc1NC(=O)CN(Cc1ccco1)C(=O)c1cccs1 | 0 | 0 | 0 | 0 | 0 | 23213
COc1ccc(CSc2nnc(-c3ccncc3)n2N)cc1 | 0 | 0 | 0 | 0 | 0 | 0
CC(=O)c1cccc(OCC(O)CN2CC=C(c3ccccc3)CC2)c1 (stereo not given) | 0 | 0 | ? | 0 | 0 | 19622
CCC(=O)Nc1cccc(NC(=O)CSc2nnnn2C)c1 | 0 | 0 | 0 | 0 | 0 | 16778
O=C(NCCO)c1cccc(Nc2nc(-c3ccccc3)c3cc(Cl)ccc3n2)c1 | 0 | 0 | 0 | 0 | 0 | 20185
CC(N=Cc1c(O)[nH]c(=O)[nH]c1=O)c1ccccc1 (stereo not given) | 0 | 0 | 0 | 0 | 0 | 17759
Cc1cccc(N2CC(C(=O)Nc3ccc4c(c3)OCCO4)CC2=O)c1C (stereo not given) | 0 | 0 | 0 | 0 | 0 | 0
COc1ccc(CNc2nc3nc(C)cc(C)n3n2)cc1 | 0 | 0 | 0 | 0 | 0 | 23427
SMILES | VHR inh abs | BoNT-F LC inh | BoNT A protease | SARS 3CLpro inh | Anthrax LF prot | Autofluor counter
CCOC(=O)c1sc(=S)n(-c2ccc(Cl)cc2)c1SC | 0 | 0 | 0 | 0 | 0 | 21737
Cc1ccc2nc(NC(=O)CN(C)S(=O)(=O)c3ccc(Br)s3)sc2c1 | 0 | 0 | 0 | 0 | 0 | 0
COc1ccc(C(=O)O)cc1S(=O)(=O)Nc1ccccc1Cc1ccccc1 | 0 | 0 | 0 | 0 | 0 | 0
Cn1cnnc1SC1CCCCC1NS(=O)(=O)c1ccc(Cl)cc1 (stereo not given) | 0 | 0 | 0 | 0 | 0 | 0
O=C(/C=C/c1ccccc1)NCc1ccco1 | 0 | 0 | 0 | 0 | 0 | 0
CCCCCCCCCCCCCCCC(=O)OC(CC(=O)O)C[N+](C)(C)C (stereo not given) | - | 0 | 0 | - | 0 | 0
O=C(Nc1ccccc1-c1nc2ccccc2s1)c1ccc(Br)o1 | 0 | 0 | 0 | 0 | 0 | 23088
COc1ccccc1N(CN1CCCC1=O)C(=O)c1c(F)cccc1F | 0 | 0 | 0 | 0 | 0 | 0
CN1OC[C@@H]2CN(Cc3ccccc3)[C@H](c3ccc(-n4ccnc4)cc3)C[C@@H]21 | - | 0 | 0 | - | 0 | 0
CC(=O)Nc1ccc(NC(=O)c2cc(-n3cnnc3)ccc2Cl)cc1 | 0 | 0 | 0 | 0 | 0 | 0
O=S(=O)(Nc1ccccc1)c1cccc2nsnc12 | 0 | ? | 0 | 0 | 0 | 0
Cc1ccc(C)c(Cn2nc(-c3ccccc3)ccc2=O)c1 | 53 | 0 | 0 | 0 | 0 | 0
CSc1nc(N)nc(SCC(=O)CC(=O)OC(C)C)c1C#N | 0 | 0 | ? | 0 | 0 | 20850

From PubChem
